The record followed here is PubChem BioAssay (NCI).

About 83,000 compounds went through this panel and 20% of them were active in at least one assay; those are over-represented in the sample as a whole.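 Testing used 96-well plates and a 48-hour single-concentration exposure. Example: -40 means 40% of the starting cells died.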 Unmarked numbers belong to inactive results. Calls of active or inactive are those of the source. How the source made its calls: active means growth percent below 10; inactive means the rest.

Some test systems named below: SK-MEL-2 melanoma; EKVX NSCLC; SN12C renal; UO-31 renal; TK-10 renal; ACHN renal; CAKI-1 renal; A498 renal; CCRF-CEM leukemia; SR leukemia; RPMI-8226 leukemia; OVCAR-5 ovarian; OVCAR-4 ovarian; SK-OV-3 ovarian; IGROV1 ovarian; OVCAR-3 ovarian; HS 578T breast; NCI/ADR-RES ovarian; MOLT-4 leukemia; OVCAR-8 ovarian.
What all share (test): NCI-60 one-dose screen, 48 h (100 = growth as untreated, 0 = no growth, -100 = all killed)
Details in all cases: 10 µM unless noted

As for `CCCCCCCCCCCCCCCCCCOc1ccc(CC(=O)OCC[N+]2(C)CCCC2)cc1`, the growth was 117% in the experiment with SK-MEL-2 melanoma; 100% in the experiment on EKVX NSCLC; 97.9% in the experiment with SN12C renal; 92.4% with UO-31 renal; 98.4% in the experiment with TK-10 renal; 96.8% in the experiment with ACHN renal. For the same compound, the growth is 84.9% in the experiment on CAKI-1 renal; 116% in the experiment with A498 renal; 99.1% in the experiment on CCRF-CEM leukemia; 101% in the experiment with SR leukemia; 97.6% in the experiment with RPMI-8226 leukemia; 97.9% in the experiment with OVCAR-5 ovarian. Also, the growth with OVCAR-4 ovarian was 87.3%; in the experiment with SK-OV-3 ovarian, 108%; in the experiment with IGROV1 ovarian, 94.1%; with OVCAR-3 ovarian, 109%; in the experiment with HS 578T breast, 95%; with NCI/ADR-RES ovarian, 106%.
Regarding `CN(Cc1cnc2nc(N)nc(N)c2n1)c1ccc(C(=O)N[C@@H](CCc2nn[nH]n2)c2nn[nH]n2)cc1`, the growth in the experiment with SK-MEL-2 melanoma is 75.3%; in the experiment with EKVX NSCLC it was 85.7%; in the experiment with SN12C renal, 36%; in the experiment with UO-31 renal, 43.1%; in the experiment with TK-10 renal, 56.4%; in the experiment with ACHN renal, 33.6%. The growth in the experiment on CAKI-1 renal was 29.3%; in the experiment on A498 renal, 97.2%; in the experiment with MOLT-4 leukemia, 28.2%; in the experiment on SR leukemia, 29.2%; in the experiment on RPMI-8226 leukemia it was 44.1%; in the experiment on OVCAR-8 ovarian, 32.8%. Further, the growth with OVCAR-5 ovarian is 56.1%; in the experiment on OVCAR-4 ovarian, 91%; in the experiment with SK-OV-3 ovarian, 82.8%; with IGROV1 ovarian, 45.6%; with OVCAR-3 ovarian it was 53%; in the experiment on HS 578T breast, 76.2%. For the same compound, the growth in the experiment with NCI/ADR-RES ovarian was 40.4%.
As for `O=S(=O)(Nc1cccc(Cl)c1)c1ccc(-c2cnc(C3CC3)o2)cc1`, the growth with SK-MEL-2 melanoma is 58.8%; in the experiment on EKVX NSCLC, 35.1%; in the experiment with SN12C renal, 39.7%; in the experiment on UO-31 renal it was 35.5%; with TK-10 renal, 45.9%; with ACHN renal, 37.1%. In addition, the growth was 29.8% with CAKI-1 renal; -3.4% (active) with A498 renal; 12.8% in the experiment with CCRF-CEM leukemia; 17.8% in the experiment on RPMI-8226 leukemia; 33.5% in the experiment with OVCAR-8 ovarian; 41.7% in the experiment with OVCAR-4 ovarian. For the same compound, the growth in the experiment with SK-OV-3 ovarian was 34.3%; in the experiment on IGROV1 ovarian, 26.4%; in the experiment with OVCAR-3 ovarian, -9.95% (active); in the experiment with HS 578T breast it was 1.3% (active); in the experiment with NCI/ADR-RES ovarian it was 18.9%.
On to `COc1cccc(-c2nn(-c3ccccc3)cc2-c2ccnc(NCCCNC(=O)c3ccc(F)cc3)c2)c1`, for which the growth with SK-MEL-2 melanoma is 51.6%; in the experiment on EKVX NSCLC it was 44.5%; with SN12C renal it was 62.6%; in the experiment with UO-31 renal, 40.5%; in the experiment on TK-10 renal, 57.8%; in the experiment with ACHN renal it was 71%. In addition, the growth in the experiment with CAKI-1 renal was 52.4%; in the experiment with A498 renal it was 31%; with CCRF-CEM leukemia it was 38.6%; with SR leukemia, -14.2% (active); with OVCAR-8 ovarian, 45.9%; with OVCAR-4 ovarian it was 42.1%. In addition, the growth in the experiment with SK-OV-3 ovarian was 48.2%; with IGROV1 ovarian it was 47.5%; in the experiment on OVCAR-3 ovarian, 37.7%; with HS 578T breast it was 61.4%; in the experiment on NCI/ADR-RES ovarian it was 14.4%.
As to `COc1cc(Cn2ncc3ccc(NC(=O)c4cc5ccccc5oc4=N)cc32)cc(OC)c1OC`, the growth was 88% in the experiment on SK-MEL-2 melanoma; 71.5% with EKVX NSCLC; 87.2% in the experiment with SN12C renal; 51.3% in the experiment with UO-31 renal; 91.4% with TK-10 renal; 57.1% in the experiment with ACHN renal. For the same compound, the growth in the experiment on CAKI-1 renal is 82.4%; in the experiment on A498 renal, 98.3%; in the experiment on CCRF-CEM leukemia, 52.2%; in the experiment on RPMI-8226 leukemia, 51.7%; with OVCAR-8 ovarian, 86.8%; in the experiment on OVCAR-5 ovarian, 58.3%. For the same compound, the growth was 86.6% in the experiment on OVCAR-4 ovarian; 79.4% in the experiment on SK-OV-3 ovarian; 46% in the experiment with IGROV1 ovarian; 38.8% in the experiment on OVCAR-3 ovarian; 90% in the experiment with HS 578T breast; 50% in the experiment on NCI/ADR-RES ovarian.
`CCc1c2c(nc3ccc(OC(=O)NCc4ccc(B5OC(C)(C)C(C)(C)O5)cc4)cc13)-c1cc3c(c(=O)n1C2)COC(=O)[C@]3(O)CC`: the growth in the experiment with SK-MEL-2 melanoma was -28% (active); with EKVX NSCLC, 35.3%; with SN12C renal it was -0.279% (active); with UO-31 renal, -67.7% (active); with TK-10 renal, 0.387% (active); in the experiment on ACHN renal it was -61.5% (active). The growth was -43.3% (active) in the experiment with CAKI-1 renal; -63.1% (active) in the experiment on A498 renal; 19.8% in the experiment on CCRF-CEM leukemia; 10.1% in the experiment with RPMI-8226 leukemia; 4.49% (active) in the experiment on OVCAR-8 ovarian; -12.3% (active) in the experiment with OVCAR-5 ovarian. The growth with OVCAR-4 ovarian is 6.46% (active); in the experiment on SK-OV-3 ovarian it was -1.86% (active); with IGROV1 ovarian it was 11%; with OVCAR-3 ovarian it was -24.7% (active); in the experiment on HS 578T breast it was 23.4%; with NCI/ADR-RES ovarian, -6.58% (active).
Take `Cc1cc(NCc2cc(Nc3ccnc4cc(Cl)ccc34)ccc2F)nc(N2CCN(C)CC2)n1`: the growth with SK-MEL-2 melanoma is -70.7% (active); with EKVX NSCLC, 31%; in the experiment with SN12C renal, 36.8%; in the experiment with UO-31 renal, -8.37% (active); in the experiment with TK-10 renal, -16% (active); with ACHN renal, 5.12% (active). Moreover, the growth was 61.8% with CAKI-1 renal; -26.8% (active) in the experiment with A498 renal; -13.5% (active) with CCRF-CEM leukemia; -14.4% (active) in the experiment on SR leukemia; 12.1% in the experiment on OVCAR-8 ovarian; 9.47% (active) in the experiment on OVCAR-5 ovarian. Also, the growth with OVCAR-4 ovarian is 18.7%; in the experiment on SK-OV-3 ovarian, 29.5%; with IGROV1 ovarian it was 8.72% (active); with OVCAR-3 ovarian, -17.4% (active); in the experiment with HS 578T breast, -7.51% (active); in the experiment with NCI/ADR-RES ovarian, 16.8%.
Turning to `Cc1ccc(-n2c(-c3ccccc3)c(-c3ccccc3)c3c(SCC(=O)n4[nH]c(N)cc4=O)ncnc32)cc1`, the growth with SK-MEL-2 melanoma is 108%; in the experiment on EKVX NSCLC, 87.2%; with SN12C renal it was 99.2%; with UO-31 renal it was 71.9%; in the experiment with TK-10 renal, 104%; with ACHN renal, 91.2%. In addition, the growth with CAKI-1 renal was 88.4%; with A498 renal it was 114%; with MOLT-4 leukemia, 87.3%; in the experiment on SR leukemia, 103%; with RPMI-8226 leukemia it was 81.9%; with OVCAR-8 ovarian, 83.2%. The growth in the experiment with OVCAR-5 ovarian is 101%; in the experiment with OVCAR-4 ovarian, 96%; in the experiment with SK-OV-3 ovarian, 79.5%; with IGROV1 ovarian, 79.8%; in the experiment with OVCAR-3 ovarian it was 91.9%; in the experiment with HS 578T breast it was 106%. The growth with NCI/ADR-RES ovarian was 105%.
